FID counter – displaces DNA intercalator in HCV helicase counter-screen. AID 1845. inhibition, % at 7.9 µM. 0.17% of 290,000 active. DNA fluorescent intercalator displacement, fluorescence; in the data active = inhibition above about 37%;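 also: higher means more ethidium bromide displaced from hairpin DNA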
IEC-6 tox-1 – IEC-6 cytotoxicity, counter-screen for KLF5 inhibitors; luminescence viability; inhibition, % at 5 µM; 0.78% of 290,000 active
KLF5 inh – inhibitors of KLF5 expression. AID 1700. DLD-1 KLF5 promoter-luciferase reporter, luminescence. 0.23% of 290,000 active. inhibition, % at 5 µM;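 active = inhibition above a per-plate limit of that plate's mean compound inhibition plus 3 SD, cut at about 60% in these data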;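 also: higher means less KLF5 promoter-driven luciferase light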
GPR7 antag – human neuropeptides B/W receptor 1 antagonism; 1.1% of 290,000 active; GPR7-expressing cells, fluorescence antagonist assay; inhibition, % at 4.4 µM; AID 1861; P48145; in the data active = inhibition above about 16%, passing the limit was not always enough;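 also: cells stimulated with the agonist NPW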
Target sequence (P48145 whole entry, looked up): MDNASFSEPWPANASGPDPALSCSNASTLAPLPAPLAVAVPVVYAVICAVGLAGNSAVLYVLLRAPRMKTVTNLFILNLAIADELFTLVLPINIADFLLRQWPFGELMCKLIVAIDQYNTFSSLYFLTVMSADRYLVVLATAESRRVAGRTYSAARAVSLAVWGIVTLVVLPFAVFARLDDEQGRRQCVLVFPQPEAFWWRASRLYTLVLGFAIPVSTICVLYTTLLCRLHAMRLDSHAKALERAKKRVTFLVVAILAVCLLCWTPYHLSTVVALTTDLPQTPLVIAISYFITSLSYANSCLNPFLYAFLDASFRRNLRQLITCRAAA
BaF3 tox – counter-screen for JAK2V617F inhibitors: parental Ba/F3 viability inhibitors; CellTiter-Glo ATP luminescence; inhibition, % at 5.6 µM; 1.1% of 220,000 active; AID 1486;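 active = inhibition above a per-campaign cutoff, the mean inhibition of all tested compounds plus 3 SD, cut at about 27% in these data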
Ba/F3 V617F tox – loss of viability in JAK2V617F-driven Ba/F3 cells | Ba/F3 EpoR-JAK2V617F viability, ATP luminescence | inhibition, % at 5.6 µM | 1.1% of 220,000 active | AID 1446;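 active = inhibition above the campaign mean plus 3 SD over all tested compounds, cut at about 24% in these data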;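 also: cytokine-independent growth of Ba/F3 cells driven by EpoR plus mutant JAK2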
KLF5 inh confirm – confirmation of KLF5 inhibitors; shares compounds with KLF5 inh; DLD-1 KLF5 promoter firefly luciferase reporter, luminescence; inhibition, % at 4 µM; 79% of 610 active; AID 1834;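 active = inhibition above a set limit taken from the earlier primary screen, cut at about 63% in these data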
IEC-6 tox-2 – counter-screen for KLF5 inhibitors: cytotoxicity in rat IEC-6 cells; shares compounds with KLF5 inh; IEC-6 rat intestinal cells, viability luminescence; inhibition, % at 4 µM; 56% of 610 active; AID 1905; in the data active = inhibition above about 23%;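 also: cells exposed to compounds for 48 hours before viability read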
IEC-6 cytotox cf – IEC-6 cytotoxicity, confirmation assay | shares compounds with IEC-6 tox-1 | IEC-6 rat intestinal epithelial viability, luminescence | inhibition, % at 5 µM | 63% of 1,900 active | AID 1907
Of the large screens only hits and unclear results are named; the others gave an inactive call (follow-up assays come after a bar, where shown). Rows were chosen to be rich in hits. Some 2.6% of all compounds tested hit in one or more screens of this group. Rule as the data show it, unless noted: active = inhibition above about 22%; inactive = the rest.

Oc1c(C(Nc2nccs2)c2ccc(C(F)(F)F)cc2)ccc2cccnc12 (configuration not stated)	IEC-6 tox-1 44, KLF5 inh 62, BaF3 tox 54, Ba/F3 V617F tox 60 | KLF5 inh confirm 84 | IEC-6 tox-2 57 | IEC-6 cytotox cf 62
CCO[C@H]1OC(C(=O)NCc2nc3ccccc3[nH]2)=C[C@@H](C2CC2)[C@@H]1CCCO	IEC-6 tox-1 72, KLF5 inh 72, BaF3 tox 73, Ba/F3 V617F tox 74 | KLF5 inh confirm 78 | IEC-6 tox-2 64 | IEC-6 cytotox cf 53
CCCC(=O)N1CCN(c2ccc(NC(=O)c3ccc(Br)o3)cc2)CC1	none
COc1ccccc1C(NC(C)=O)c1cc(Cl)c2cccnc2c1O (configuration not stated)	IEC-6 tox-1 61, KLF5 inh 73 (no result: BaF3 tox, Ba/F3 V617F tox) | KLF5 inh confirm 71 | IEC-6 tox-2 81 | IEC-6 cytotox cf 43
CCn1c(CNC(=O)c2ccc3c(c2)OCO3)nnc1SCC(=O)Nc1ccccc1F	none (no result: BaF3 tox, Ba/F3 V617F tox)
CCn1ccc(C(=O)Nc2ccc(Cl)cn2)n1	none
O=C(NCc1ccc(F)cc1)c1cnc(Cl)c(Cl)c1	none (no result: BaF3 tox, Ba/F3 V617F tox)
CCN(CC)C(=O)CN(c1cc(Cl)ccc1OC)S(C)(=O)=O	none
CCCC(=O)NC(c1ccc(C)cc1)c1ccc2cccnc2c1O (configuration not stated)	IEC-6 tox-1 55, KLF5 inh 99 (no result: BaF3 tox, Ba/F3 V617F tox) | KLF5 inh confirm 87 | IEC-6 tox-2 75 | IEC-6 cytotox cf 83
O=C(Cn1c(C(=O)N2CCc3ccccc3C2)cc2sccc21)c1ccccc1	none
COc1ccc(N/C=C/C(=O)c2cc(OC)c(OC)c(OC)c2)cc1	IEC-6 tox-1 81, KLF5 inh 68 (no result: BaF3 tox, Ba/F3 V617F tox) | KLF5 inh confirm 73 | IEC-6 tox-2 57 | IEC-6 cytotox cf 59
CCOc1ccc(C(=O)c2cc([N+](=O)[O-])ccc2N2CCOCC2)cc1	IEC-6 tox-1 92, KLF5 inh 89, BaF3 tox 96, Ba/F3 V617F tox 97 | KLF5 inh confirm 95 | IEC-6 tox-2 86 | IEC-6 cytotox cf 82
O=C(O)COc1ccc(NC(=O)C(c2ccccc2)c2ccccc2)cc1	none (no result: BaF3 tox, Ba/F3 V617F tox)
Cc1cc(NCc2ccccn2)n2nc(C)c(-c3ccccc3)c2n1	IEC-6 tox-1 81, KLF5 inh 67 | KLF5 inh confirm inactive | IEC-6 tox-2 inactive | IEC-6 cytotox cf inactive
Nn1cnnc1N/N=C/c1ccc(F)cc1	none (no result: BaF3 tox, Ba/F3 V617F tox)
Cc1ccc(COC(=O)c2cc([N+](=O)[O-])ccc2N2CCOCC2)cc1	IEC-6 tox-1 87, KLF5 inh 83 (no result: BaF3 tox, Ba/F3 V617F tox) | KLF5 inh confirm 84 | IEC-6 tox-2 74 | IEC-6 cytotox cf 61
COc1ccc(OC)c(Nc2cc(C)nc3ccccc23)c1	none
O=C(Nc1nc2c(Cl)cccc2s1)c1ccc([N+](=O)[O-])o1	none (no result: BaF3 tox, Ba/F3 V617F tox)
CN(Cc1ccccc1)S(=O)(=O)c1ccc(NC(=S)NC(=O)C2CCCCC2)cc1	none
CCn1c2ccccc2c2cc([N+](=O)[O-])ccc21	none
CC(=O)NC(c1ccc2ccccc2c1)c1ccc2cccnc2c1O (configuration not stated)	IEC-6 tox-1 99, KLF5 inh 77 (no result: BaF3 tox, Ba/F3 V617F tox) | KLF5 inh confirm 87 | IEC-6 tox-2 79 | IEC-6 cytotox cf 82
CCN(CC(=O)Nc1c(F)cccc1F)C(=O)c1ccc(N2CCCCC2)c([N+](=O)[O-])c1	none (no result: BaF3 tox, Ba/F3 V617F tox)
COC(=O)c1cc(C(=O)N2CCN(c3cccc(Cl)c3)CC2)cc([N+](=O)[O-])c1	IEC-6 tox-1 79, KLF5 inh 70, BaF3 tox 72, Ba/F3 V617F tox 73 | KLF5 inh confirm 76 | IEC-6 tox-2 56 | IEC-6 cytotox cf 53
COc1ccc(C(=O)/C(=C\c2ccco2)N2C=CC=CC2=C(C#N)C#N)cc1	IEC-6 tox-1 83, KLF5 inh 69, GPR7 antag 47, BaF3 tox 100, Ba/F3 V617F tox 99 | KLF5 inh confirm inactive | IEC-6 tox-2 50 | IEC-6 cytotox cf 62

Bioassay records as filed in PubChem.
